PD-1 reverse act = reversal of PD-1 mediated T-cell inhibition; primary human CD4 T cells, PD-L1 beads, CellTiter-Glo 96 h; activation, % (no concentration beside the values); 29,000 tested, under 10 active; AID 2316; call rule not given here
STK33 inh = blocks human STK33 kinase activity | Q9BYT3 | ADP-Glo luminescence, MBP substrate | inhibition, % at 12.5 µM | hit rate 0.44% among 27,000 | AID 2322; in the data active means inhibition above about 20%
Target sequence (Q9BYT3 whole entry, looked up): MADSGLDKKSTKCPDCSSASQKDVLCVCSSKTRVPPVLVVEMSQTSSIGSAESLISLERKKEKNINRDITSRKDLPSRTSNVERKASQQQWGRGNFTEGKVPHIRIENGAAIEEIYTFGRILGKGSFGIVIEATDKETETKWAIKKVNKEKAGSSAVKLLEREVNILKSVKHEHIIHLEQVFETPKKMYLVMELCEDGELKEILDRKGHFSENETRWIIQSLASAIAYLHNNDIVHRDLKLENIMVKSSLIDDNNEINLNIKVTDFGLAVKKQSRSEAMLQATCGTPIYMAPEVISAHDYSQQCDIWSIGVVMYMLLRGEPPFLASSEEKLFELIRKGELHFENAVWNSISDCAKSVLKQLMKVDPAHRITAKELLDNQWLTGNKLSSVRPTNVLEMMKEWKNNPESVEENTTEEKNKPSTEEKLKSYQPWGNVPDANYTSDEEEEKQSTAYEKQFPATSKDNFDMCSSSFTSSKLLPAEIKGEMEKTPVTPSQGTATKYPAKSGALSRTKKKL
NOMO-1 viab = STK33 inhibitor candidate reducing NOMO-1 cell viability; NOMO-1 AML viability, CellTiter-Glo luminescence, 72 h; inhibition, % (no concentration beside the values); hit rate 7.5% among 37,000; AID 2330; in the data active means inhibition above about 80%
Each line names hits and unclear results; the compound was inactive in the other large screens; ! = not active in a repeat. The sample as a whole holds a higher share of hits than the screen did.

COC1C=CC23c4cc5c(cc4CN(C[C@H]2O)[C@@H]3C1)OCO5 (stereo not given in full)	NOMO-1 viab inconclusive (no result: PD-1 reverse act)
C[C@@H]1CN([C@H](C)CO)C(=O)Cc2cc(NC(=O)Nc3ccc4c(c3)OCO4)ccc2O[C@H]1CN(C)Cc1ccccc1	none (no result: PD-1 reverse act)
O=S(=O)(c1cccc2c(Cl)cccc12)N1CCCNCC1	NOMO-1 viab 90
COc1cccc(-c2cc(C(F)(F)F)n3nc(C(=O)Nc4c(C#N)cnn4C)cc3n2)c1	none
COc1ccc2nc(Nc3nc(CSc4ccc(Cl)cc4)cc(=O)[nH]3)nc(C)c2c1	NOMO-1 viab 84 (no result: PD-1 reverse act)
CCn1c(SCC(=O)Nc2ccc(C(=O)O)cc2)nnc1-c1ccc(Cl)cc1	none
C[C@@H]1CN([C@@H](C)CO)C(=O)c2cc(NC(=O)Nc3ccc(F)cc3)ccc2O[C@@H]1CN(C)Cc1ccc(Cl)c(Cl)c1	NOMO-1 viab 113
C[C@H]1CN([C@@H](C)CO)C(=O)Cc2cc(NS(=O)(=O)c3ccc(F)cc3)ccc2O[C@@H]1CN(C)CC1CCCCC1	NOMO-1 viab 123
COc1ccc(C(=O)NCc2occc2C(=O)O)cc1	none
NC(=O)CN1C(=O)C(O)(CC(=O)c2ccc(Cl)cc2Cl)c2ccccc21 (stereo not given)	none (no result: PD-1 reverse act)
CCOC(=O)c1c(NC(=O)CN2C(=O)c3cccc4cccc(c34)C2=O)sc2c1CCC2	none
COc1ccc(NC(=O)c2ccccc2NC(=O)COc2ccc([N+](=O)[O-])cc2)cc1	none
C[C@@H]1CN([C@H](C)CO)C(=O)Cc2cc(NC(=O)NC3CCCCC3)ccc2O[C@@H]1CN(C)S(=O)(=O)c1ccc(Cl)cc1	none
COc1cccc(CNc2nc3ccccc3n2C)c1OC	none
CC(=O)Nc1ccc(NC(=O)CSC2=NC(c3ccccc3)CC(=O)N2)cc1 (stereo not given)	none
C[C@H](CO)N1C[C@H](C)[C@@H](CN(C)Cc2ccc(Oc3ccccc3)cc2)Oc2ccc(NC(=O)CCC(F)(F)F)cc2C1=O	none (no result: STK33 inh)
C[C@H]1CN([C@@H](C)CO)C(=O)c2cc(NS(=O)(=O)c3ccccc3)ccc2O[C@@H]1CN(C)Cc1ccc(Oc2ccccc2)cc1	none
CCCC(=O)Nc1ccc(N)cc1	none (no result: STK33 inh)
C=C1C(=O)O[C@H]2[C@H]1C[C@H](OC(=O)/C(C)=C\C)/C(C)=C\CC[C@@]1(C)O[C@@H]21	NOMO-1 viab 120.9
COC(=O)c1ccc(C(=O)OC)cc1	none (no result: STK33 inh)
CCOC(=O)c1c(CSc2nc(C)ccc2C#N)oc2ccc(OC(C)=O)cc12	NOMO-1 viab 117.0 (no result: STK33 inh)
O=C(COc1cc(O)c2c(=O)c3ccccc3oc2c1)c1ccc(Cl)cc1	NOMO-1 viab 116.8
COc1cccc(-c2nn(-c3ccccc3)cc2C(=O)n2nnc3ccccc32)c1	NOMO-1 viab 128
Cc1ccc(OCC(=O)Nc2sc(C)c(C)c2C(N)=O)cc1	none (no result: PD-1 reverse act)
COc1ccc(CN(C)C[C@H]2Oc3ccc(NS(=O)(=O)c4ccc(C)cc4)cc3CC(=O)N([C@@H](C)CO)C[C@@H]2C)cc1	none (no result: PD-1 reverse act, STK33 inh)
CCC(Sc1nncn1C)C(=O)Nc1ccc([N+](=O)[O-])cc1 (stereo not given)	none
C[C@@H]1CN([C@@H](C)CO)C(=O)c2cccc(NC(=O)Nc3ccccc3)c2O[C@H]1CN(C)Cc1ccc2c(c1)OCO2	NOMO-1 viab 89 (no result: STK33 inh)
C[C@@H]1CN([C@H](C)CO)C(=O)Cc2cc(NC(=O)Nc3ccc(C(F)(F)F)cc3)ccc2O[C@H]1CN(C)Cc1ccncc1	none
COc1ccc(C(Nc2cccc(C)n2)c2ccc3ccc(C)nc3c2O)c(OC)c1OC (stereo not given)	NOMO-1 viab 96
C[C@H](CO)N1C[C@H](C)[C@@H](CN(C)Cc2ccc(Cl)c(Cl)c2)Oc2ccc(NC(=O)Nc3ccc4c(c3)OCO4)cc2C1=O	NOMO-1 viab 101 (no result: STK33 inh)
C[C@H](CO)N1C[C@H](C)[C@@H](CN(C)Cc2ccc(C(=O)Nc3ccccc3N)cc2)Oc2c(NC(=O)c3nc4ccccc4s3)cccc2C1=O	NOMO-1 viab 110 (no result: STK33 inh)
CC(C)N(C(=O)CSc1nc2ccc(Cl)cc2[nH]1)c1ccccc1	none (no result: PD-1 reverse act)

Bioassay records: PubChem, Broad Institute
